Values joined by “and” are separate entries in the source; they are usually repeats but may differ in a detail not shown here. Equal entries are not always repeated. About 2,000 (36%) of roughly 5,500 compounds were called active. Roughly 18% stayed inconclusive and do not appear here. Rule as the data show it: active = normalized growth mostly below about 0.91 (no sharp cut-off); inconclusive = no clear call, values can overlap the other calls; inactive = mostly above about 0.92. Some of the results follow.
Assay: chemical genetic growth profiling, strain panel (AID 1159580);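 also: tested at 20 µM; growth read once vehicle control cultures reached saturation at 30 °C; 1 = growth at the plate median or of vehicle wells; lower values mean less growth of the strain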
Conditions: S. cerevisiae deletion strains, growth OD

Measured: normalized growth

CCCc1nc(-c2ccccn2)[nH]c(=O)c1CC1CC1
0.292 (active) and 0.919 (inactive): locus YHR030C, strain SLT2, stronger effect = lower value
active: locus YAL013W, strain DEP1, stronger effect = lower value 0.861 | locus YBR229C, strain ROT2, stronger effect = lower value 0.727 | locus YDL134C, strain PPH21, stronger effect = lower value 0.862 | locus YEL061C, strain CIN8, stronger effect = lower value 0.611 | locus YGR078C, strain PAC10, stronger effect = lower value 0.842 | locus YGR229C, strain SMI1, stronger effect = lower value 0.886 | locus YHR087W, strain rtc3, stronger effect = lower value 0.754 | locus YJL187C, strain SWE1, stronger effect = lower value 0.829 | locus YJR075W, strain HOC1, stronger effect = lower value 0.879 | locus YKL190W, strain CNB1, stronger effect = lower value 0.698 | locus YLR039C, strain RIC1, stronger effect = lower value 0.489 | locus YLR085C, strain ARP6, stronger effect = lower value 0.218 | locus YLR262C, strain YPT6, stronger effect = lower value 0.757 | locus YML094W, strain GIM5, stronger effect = lower value 0.534 | locus YMR219W, strain ESC1, stronger effect = lower value 0.916 | locus YMR263W, strain SAP30, stronger effect = lower value 0.889 | locus YMR307W, strain GAS1, stronger effect = lower value 0.386 | locus YNL128W, strain TEP1, stronger effect = lower value 0.869 | locus YNL153C, strain GIM3, stronger effect = lower value 0.84 | locus YNL298W, strain CLA4 (second series), stronger effect = lower value 0.601 | locus YNR030W, strain Alg12, stronger effect = lower value 0.498 | locus YPL055C, strain LGE1, stronger effect = lower value 0.738 | locus YPL241C, strain CIN2, stronger effect = lower value 0.648 | locus YPR135W, strain CTF4, stronger effect = lower value 0.413
0.948 (inactive) and 0.899 (active): locus YDL101C, strain DUN1, stronger effect = lower value
inactive: locus YAR019C, strain CDC15, stronger effect = lower value 0.947 | locus YBL105C, strain PKC1, stronger effect = lower value 0.955 | locus YBR135W, strain CKS1, stronger effect = lower value 0.955 | locus YBR136W, strain MEC1, stronger effect = lower value 0.952 | locus YBR160W, strain CDC28, stronger effect = lower value 0.96 | locus YDL017W, strain CDC7, stronger effect = lower value 0.956 | locus YDL028C, strain MPS1, stronger effect = lower value 0.937 | locus YDL108W, strain KIN28, stronger effect = lower value 0.956 | locus YDL132W, strain cdc53, stronger effect = lower value 0.948 | locus YDL214C, strain PRR2, stronger effect = lower value 0.944 | locus YDR052C, strain DBF4, stronger effect = lower value 0.962 | locus YDR054C, strain cdc34, stronger effect = lower value 0.93 | locus YDR226W, strain ADK1, stronger effect = lower value 0.954 | locus YDR477W, strain SNF1, stronger effect = lower value 0.945 | locus YER123W, strain YCK3, stronger effect = lower value 0.903 | locus YER133W, strain GLC7, stronger effect = lower value 0.952 | locus YFL009W, strain cdc4, stronger effect = lower value 0.942 | locus YFL029C, strain CAK1, stronger effect = lower value 0.935 | locus YFR003C, strain YPI1, stronger effect = lower value 0.958 | locus YFR019W, strain FAB1, stronger effect = lower value 0.968 | locus YFR028C, strain CDC14, stronger effect = lower value 0.96 | locus YGR040W, strain KSS1, stronger effect = lower value 0.936 | locus YGR052W, strain FMP48, stronger effect = lower value 1.01 | locus YGR092W, strain DBF2, stronger effect = lower value 0.865 | locus YHR079C, strain IRE1, stronger effect = lower value 0.853 | locus YHR082C, strain KSP1, stronger effect = lower value 0.968 | locus YHR205W, strain SCH9, stronger effect = lower value 0.98 | locus YIL147C, strain SLN1, stronger effect = lower value 0.945 | locus YJL095W, strain BCK1, stronger effect = lower value 0.915 | locus YJL128C, strain PBS2, stronger effect = lower value 0.96 | locus YJL157C, strain FAR1, stronger effect = lower value 0.928 | locus YJR016C, strain ILV3, stronger effect = lower value 0.953 | locus YJR043C, strain POL32, stronger effect = lower value 0.923 | locus YJR066W, strain TOR1 (second series), stronger effect = lower value 0.849 | locus YJR066W, strain TOR1, stronger effect = lower value 0.887 | locus YKL048C, strain ELM1, stronger effect = lower value 0.956 | locus YKL067W, strain YNK1, stronger effect = lower value 0.954 | locus YKL101W, strain HSL1, stronger effect = lower value 0.933 | locus YKL193C, strain SDS22, stronger effect = lower value 0.952 | locus YKL203C, strain TOR2, stronger effect = lower value 0.98 | locus YLR058C, strain SHM2 (second series), stronger effect = lower value 0.938 | locus YLR113W, strain HOG1, stronger effect = lower value 0.88 | locus YLR133W, strain CKI1, stronger effect = lower value 0.938 | locus YLR403W, strain SFP1, stronger effect = lower value 0.94 | locus YML070W, strain DAK1, stronger effect = lower value 0.959 | locus YMR001C, strain CDC5, stronger effect = lower value 0.949 | locus YMR205C, strain PFK2 (second series), stronger effect = lower value 0.939 | locus YMR277W, strain FCP1, stronger effect = lower value 0.953 | locus YNL006W, strain LST8, stronger effect = lower value 0.966 | locus YNL020C, strain ARK1, stronger effect = lower value 0.937 | locus YNL161W, strain CBK1, stronger effect = lower value 0.957 | locus YNL183C, strain NPR1, stronger effect = lower value 0.93 | locus YNL207W, strain RIO2, stronger effect = lower value 0.94 | locus YNL222W, strain SSU72, stronger effect = lower value 0.959 | locus YNL307C, strain MCK1 (second series), stronger effect = lower value 0.937 | locus YNL322C, strain KRE1, stronger effect = lower value 0.975 | locus YOL078W, strain AVO1, stronger effect = lower value 0.951 | locus YOL136C, strain PFK27, stronger effect = lower value 0.959 | locus YOR061W, strain CKA2, stronger effect = lower value 0.925 | locus YOR119C, strain RIO1, stronger effect = lower value 0.937 | locus YOR231W, strain MKK1, stronger effect = lower value 0.881 | locus YOR329C, strain SCD5, stronger effect = lower value 0.952 | locus YPL031C, strain PHO85, stronger effect = lower value 0.941 | locus YPL153C, strain RAD53, stronger effect = lower value 0.926 | locus YPL204W, strain HRR25, stronger effect = lower value 0.927 | locus YPL209C, strain IPL1, stronger effect = lower value 0.958 | locus YPL256C, strain CLN2, stronger effect = lower value 0.9 | locus YPR025C, strain CCL1, stronger effect = lower value 0.949 | locus YPR106W, strain ISR1, stronger effect = lower value 0.979 | locus YPR111W, strain DBF20, stronger effect = lower value 0.973 | strain NNK1, stronger effect = lower value 0.962 | strain TSCII, stronger effect = lower value 0.949

Source: PubChem BioAssay AID1159580 (chemical genetic matrix, 2015)
